We go through 10 compounds from PubChem BioAssay (NCI).

Test [1] can be described thus: NCI Yeast Anticancer Drug Screen. Data for the rad50 strain (AID 155).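 Note: 0% = growth of vehicle-only cultures of the same strain.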 The note with it: S. cerevisiae rad50 strain growth inhibition, hits give high values. The essentials:
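Cells are treated with compound, grown, and their growth is then scored against vehicle-only cultures of the same repair-deficient yeast strain.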

Test [2] in a line: NCI Yeast Anticancer Drug Screen. Data for the mec2-1 strain (AID 157). The settings on record: S. cerevisiae mec2-1 strain, hits give high values. The essentials: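 Cells of the genetically defined mec2-1 yeast strain are incubated with test compound. Inhibition of growth is calculated against vehicle-treated controls.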
A short description of test [3]: NCI Yeast Anticancer Drug Screen. Data for the sgs1 mgt1 strain (AID 161).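 Note: 0% = growth of cultures given vehicle only.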 The note with it: S. cerevisiae sgs1 mgt1 strain, hits give high values. The essentials:
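Test agents were incubated with a DNA-repair-mutant yeast strain. Growth was then read and compared against vehicle-treated controls.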

Test [4] can be described thus: NCI Yeast Anticancer Drug Screen. Data for the cln2 rad14 strain (AID 165).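 Note: 0% = growth equal to vehicle treated cultures.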 The note with it: S. cerevisiae cln2 rad14 strain, hits give high values. The essentials: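 The screen exposed genetically defined yeast (cln2 rad14) to test compounds and scored growth inhibition relative to vehicle-treated controls.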
A short description of test [5]: NCI Yeast Anticancer Drug Screen. Data for the bub3 strain (AID 167). The note with it: S. cerevisiae bub3 mutant strain, hits give high values. The essentials: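 Part of a panel of yeast mutants defective in DNA damage repair or cell cycle regulation. Each strain is grown with compound, and inhibition is calculated relative to solvent-treated cultures.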
Test [6] in a line: NCI Yeast Anticancer Drug Screen. Data for the mlh1 rad18 strain (AID 175). The note with it: S. cerevisiae mlh1 rad18 strain growth inhibition, hits give high values. The essentials:
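Compound-treated yeast growth, normalised to vehicle controls. Strain bears defined DNA repair mutations.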

[7] abbreviates: at 5.0 µM (retest, dose inferred, filed as 0.5).
Where [8] appears, read: at 50.0 µM (retest, dose inferred, filed as 5.0).

This is part of a sample that, as a whole, favours compounds with a hit. Of some 79,000 tested, about 15% had one in any assay. Values without a mark were called inactive. Calls of active or inactive are those of the source. Cut-off read from the data, not from the text of the source: active = growth inhibition above about 70%; inactive = the rest.

For the compound `COc1cc(F)ccn1`, the growth inhibition is 2% in test [1] (setting [7]); 0% in test [1] (setting [8]); -4.75% in test [1] (at 50.0 µM); 5% in test [2] (setting [7]); 4% in test [2] (setting [8]); -11.4% in test [2] (at 50.0 µM). For the same compound, the growth inhibition in test [3] (setting [7]) was 2%; in test [3] (setting [8]), 2%; in test [3] (at 50.0 µM), -12.5%; in test [4] (setting [7]), 1%; in test [4] (setting [8]), 4%; in test [4] (at 50.0 µM), 12.8%. Besides, the growth inhibition was -2% in test [5] (setting [7]); -4% in test [5] (setting [8]); 46% in test [5] (at 50.0 µM); -4% in test [6] (setting [7]); -3% in test [6] (setting [8]); -18.2% in test [6] (at 50.0 µM).
As to `CC(C)CC(N)C(=O)NNc1ccccc1` (stereo not given), the growth inhibition in test [1] (setting [7]) is 29%; in test [1] (setting [8]), 94% (active); in test [1] (at 50.0 µM), 96.8% (active); in test [2] (setting [7]), 23%; in test [2] (setting [8]) it was 96% (active); in test [2] (at 50.0 µM), 84.2% (active). For the same compound, the growth inhibition in test [3] (setting [7]) was 30%; in test [3] (setting [8]), 97% (active); in test [3] (at 50.0 µM) it was 88.6% (active); in test [4] (setting [7]) it was 19%; in test [4] (setting [8]), 83% (active); in test [4] (at 50.0 µM), 94.2% (active). For the same compound, the growth inhibition in test [5] (setting [7]) was 37%; in test [5] (setting [8]) it was 96% (active); in test [5] (at 50.0 µM) it was 97.5% (active); in test [6] (setting [7]) it was 72% (active); in test [6] (setting [8]) it was 99% (active); in test [6] (at 50.0 µM) it was 98% (active).
Take `CCOC(=O)c1ccc(NC(=O)O/N=C(/Cl)CCl)cc1`: the growth inhibition in test [1] (setting [7]) is -14%; in test [1] (setting [8]) it was 99% (active); in test [1] (at 50.0 µM) it was 41.2%; in test [2] (setting [7]), -5%; in test [2] (setting [8]) it was 95% (active); in test [2] (at 50.0 µM), 83.8% (active). For the same compound, the growth inhibition was -22% in test [3] (setting [7]); 50% in test [3] (setting [8]); 55.3% in test [3] (at 50.0 µM); -10% in test [4] (setting [7]); 78% (active) in test [4] (setting [8]); 57.2% in test [4] (at 50.0 µM). The growth inhibition in test [5] (setting [7]) is -16%; in test [5] (setting [8]), 43%; in test [5] (at 50.0 µM) it was 73.5% (active); in test [6] (setting [7]), -5%; in test [6] (setting [8]) it was 79% (active); in test [6] (at 50.0 µM), 69%.
As for `O=C(CSCc1c(F)cccc1Cl)Nc1ccc(F)c(Cl)c1`, the growth inhibition in test [1] (setting [7]) was 51%; in test [1] (setting [8]), 39%; in test [1] (at 50.0 µM), 88.3% (active); in test [2] (setting [7]) it was 34%; in test [2] (setting [8]) it was 38%; in test [2] (at 50.0 µM) it was 91.3% (active). Further, the growth inhibition in test [3] (setting [7]) is 36%; in test [3] (setting [8]), 50%; in test [3] (at 50.0 µM) it was 91.7% (active); in test [4] (setting [7]), 33%; in test [4] (setting [8]) it was 44%; in test [4] (at 50.0 µM) it was 90.1% (active). In addition, the growth inhibition in test [5] (setting [7]) is 45%; in test [5] (setting [8]), 76% (active); in test [5] (at 50.0 µM), 91.5% (active); in test [6] (setting [7]), 49%; in test [6] (setting [8]), 53%; in test [6] (at 50.0 µM), 63.2%.
Consider `O=C1C(C(O)(C(F)(F)Cl)C(F)(F)Cl)CCCC1C(O)(C(F)(F)Cl)C(F)(F)Cl` (stereo not given), for which the growth inhibition is 95% (active) in test [1] (setting [7]); 99% (active) in test [1] (setting [8]); 99.7% (active) in test [1] (at 50.0 µM); 97% (active) in test [2] (setting [7]); 100% (active) in test [2] (setting [8]); 99.7% (active) in test [2] (at 50.0 µM). Besides, the growth inhibition was 95% (active) in test [3] (setting [7]); 99% (active) in test [3] (setting [8]); 99.8% (active) in test [3] (at 50.0 µM); 79% (active) in test [4] (setting [7]); 100% (active) in test [4] (setting [8]); 99.3% (active) in test [4] (at 50.0 µM). For the same compound, the growth inhibition is 35% in test [5] (setting [7]); 99% (active) in test [5] (setting [8]); 99.7% (active) in test [5] (at 50.0 µM); 96% (active) in test [6] (setting [7]); 99% (active) in test [6] (setting [8]); 99.6% (active) in test [6] (at 50.0 µM).
With `C/C(=N\NS(=O)(=O)c1ccc(C)cc1)c1cc2ccccc2n1C`, the growth inhibition in test [1] (setting [7]) was 0%; in test [1] (setting [8]), 85% (active); in test [1] (at 50.0 µM) it was 74.9% (active); in test [2] (setting [7]), -24%; in test [2] (setting [8]), 65%; in test [2] (at 50.0 µM), 44.2%. The growth inhibition in test [3] (setting [7]) was -17%; in test [3] (setting [8]), 82% (active); in test [3] (at 50.0 µM), 63.2%; in test [4] (setting [7]), -5%; in test [4] (setting [8]), 92% (active); in test [4] (at 50.0 µM), 78.5% (active). Also, the growth inhibition is 31% in test [5] (setting [7]); 93% (active) in test [5] (setting [8]); 60.7% in test [5] (at 50.0 µM); 3% in test [6] (setting [7]); 86% (active) in test [6] (setting [8]); 65.2% in test [6] (at 50.0 µM).
For `O=C(CNc1ccc(Cl)cc1)Nn1c(-c2ccccc2)nc2ccccc2c1=O`, the growth inhibition in test [1] (setting [7]) is 8%; in test [1] (setting [8]), 29%; in test [1] (at 50.0 µM) it was 64.7%; in test [2] (setting [7]) it was -9%; in test [2] (setting [8]) it was 42%; in test [2] (at 50.0 µM) it was 56.6%. Besides, the growth inhibition was 10% in test [3] (setting [7]); 30% in test [3] (setting [8]); 79% (active) in test [3] (at 50.0 µM); 11% in test [4] (setting [7]); 32% in test [4] (setting [8]); 45.2% in test [4] (at 50.0 µM). For the same compound, the growth inhibition in test [5] (setting [7]) is -7%; in test [5] (setting [8]), 31%; in test [5] (at 50.0 µM), 62.1%; in test [6] (setting [7]) it was 4%; in test [6] (setting [8]), 51%; in test [6] (at 50.0 µM) it was 81.3% (active).
With `C1CCC(CCCCc2nn[nH]n2)CC1`, the growth inhibition in test [1] (setting [7]) is 0%; in test [1] (setting [8]), 98% (active); in test [1] (at 50.0 µM), 99.1% (active); in test [2] (setting [7]) it was -30%; in test [2] (setting [8]), 97% (active); in test [2] (at 50.0 µM), 99.3% (active). For the same compound, the growth inhibition was -1% in test [3] (setting [7]); 96% (active) in test [3] (setting [8]); 99% (active) in test [3] (at 50.0 µM); 0% in test [4] (setting [7]); 99% (active) in test [4] (setting [8]); 98.3% (active) in test [4] (at 50.0 µM). Moreover, the growth inhibition in test [5] (setting [7]) is -6%; in test [5] (setting [8]), 97% (active); in test [5] (at 50.0 µM) it was 99.3% (active); in test [6] (setting [7]) it was -7%; in test [6] (setting [8]), 97% (active); in test [6] (at 50.0 µM) it was 99% (active).
Regarding `O=C1OC2(c3ccc(O)cc3Oc3cc(O)ccc32)c2c1c(-c1ccccc1)c(-c1ccccc1)c(-c1ccccc1)c2-c1ccccc1`, the growth inhibition in test [1] (setting [7]) was 26%; in test [1] (setting [8]) it was 83% (active); in test [1] (at 50.0 µM), 76.7% (active); in test [2] (setting [7]) it was 13%; in test [2] (setting [8]) it was 52%; in test [2] (at 50.0 µM) it was 36.6%. Further, the growth inhibition was 14% in test [3] (setting [7]); 50% in test [3] (setting [8]); 39.9% in test [3] (at 50.0 µM); -10% in test [4] (setting [7]); 34% in test [4] (setting [8]); -14.4% in test [4] (at 50.0 µM). The growth inhibition is -1% in test [5] (setting [7]); 59% in test [5] (setting [8]); 50.9% in test [5] (at 50.0 µM); 6% in test [6] (setting [7]); 73% (active) in test [6] (setting [8]); 62.8% in test [6] (at 50.0 µM).
Turning to `S=C(N/N=C(/c1ccccc1)c1ccccn1)Nc1ccccc1`, the growth inhibition is 2% in test [1] (setting [7]); 90% (active) in test [1] (setting [8]); 84.3% (active) in test [1] (at 50.0 µM); 14% in test [2] (setting [7]); 95% (active) in test [2] (setting [8]); 73.5% (active) in test [2] (at 50.0 µM). Moreover, the growth inhibition in test [3] (setting [7]) was 20%; in test [3] (setting [8]), 95% (active); in test [3] (at 50.0 µM) it was 85.3% (active); in test [4] (setting [7]) it was -9%; in test [4] (setting [8]), 94% (active); in test [4] (at 50.0 µM) it was 60.4%. The growth inhibition in test [5] (setting [7]) was 2%; in test [5] (setting [8]) it was 93% (active); in test [5] (at 50.0 µM) it was 76.2% (active); in test [6] (setting [7]), 13%; in test [6] (setting [8]) it was 94% (active); in test [6] (at 50.0 µM) it was 90% (active).
